Assay [1] can be described thus: S16 Schwann cell PMP22 intronic element beta-lactamase assay (AID 624044; calls by dose curve;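 also: 0% = DMSO and -100% = potassium clavulanate positive control; nearly all actives have a fitted effect of over 15% in size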). An outline of the steps: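 Beta-lactamase reporter under a PMP22 intronic regulatory element in stable S16 rat Schwann cells; 24 h compound exposure. 460 nm blue signal normalized between DMSO (0%) and potassium clavulanate, with 535 nm FRET tracking viability; curves classed by r2 and response.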

In assay [2] the target is Glutaminase kidney isoform, mitochondrial (Homo sapiens) (UniProt O94925). Put plainly: qHTS for Inhibitors of Glutaminase (GLS): LOPAC Validation (AID 624146).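 Also: glutamate product detected by oxidase and peroxidase coupled Amplex red fluorescence gain; series mostly up to about 46 µM; % is scaled to controls: 0 for no effect and ±100 for the full control effect; nearly all actives have a fitted effect of over 60% in size.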 Put shortly:
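Enzyme dispensed in phosphate buffer (45 mM, pH 8.2, 0.02% Tween-20), compounds pinned in, then 1 mM L-glutamine solution and the glutamate oxidase–HRP–Amplex Red mix added; fluorescence read immediately and again after 30 min at room temperature.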
A general note: qHTS replaces the single test concentration by a dilution series.

Assay [3] in a line: qHTS of Trypanosoma Brucei Inhibitors: LOPAC Validation (AID 624147). Also: 0% is about no effect. An outline of the steps: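 Luminescence from Kinase-Glo Plus, added after a 45-minute room-temperature reaction, served as the end-point read-out. The enzyme and substrate were preincubated with compound before ADP (130 uM final) initiated turnover. Concentration-effect curves came from normalized qHTS data.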

The target in assay [4] is Glucagon-like peptide 1 receptor (Homo sapiens) (UniProt P43220). Put plainly: qHTS of GLP-1 Receptor Agonists: LOPAC Validation (AID 624148).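 Also: luminescence from a luciferase reporter switched on by cAMP; 0% is about no effect; higher luminescence signal means agonism.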 An outline of the steps: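 Agonism scored as increased luciferase luminescence driven by cAMP in HEK293 clones carrying GLP-1R. Cells settled 12 hours, received compound for 4-6 hr at 37 deg C, 5% CO2, and were read after 12 min detection reagent at RT.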
Glucagon-like peptide 1 receptor (Homo sapiens), sequence (P43220 whole entry, looked up): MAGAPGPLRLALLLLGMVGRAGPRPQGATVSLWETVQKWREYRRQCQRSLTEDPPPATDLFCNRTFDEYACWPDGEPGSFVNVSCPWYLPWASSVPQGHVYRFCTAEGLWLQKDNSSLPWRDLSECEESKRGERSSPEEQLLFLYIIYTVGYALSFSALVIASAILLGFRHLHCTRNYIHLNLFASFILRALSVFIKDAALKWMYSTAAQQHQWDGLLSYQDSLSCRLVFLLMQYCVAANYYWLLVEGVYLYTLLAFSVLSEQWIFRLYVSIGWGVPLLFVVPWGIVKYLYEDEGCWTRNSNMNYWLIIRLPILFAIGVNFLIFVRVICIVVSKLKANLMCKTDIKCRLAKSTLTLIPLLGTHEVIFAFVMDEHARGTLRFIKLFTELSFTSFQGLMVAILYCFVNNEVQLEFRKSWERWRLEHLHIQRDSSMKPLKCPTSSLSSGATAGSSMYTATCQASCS

Assay [5] can be described thus: qHTS of Nrf2 Activators: LOPAC Validation (AID 624149). Also: 0% is about no effect. Put shortly:
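AREc32_Fluc cells, 1000/well, OPTI-MEM + 5% FBS, o/n 37 deg C 5% CO2; compound pin-transfer, 24 hr 37 deg C; Steady-Glo 30 min RT, luminescence read.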

Assay [6] in a line: HTS Assay for Allosteric Antagonists of the Human D2 Dopamine Receptor: Hit Validation in HTRF (AID 624455). Also: % is scaled to controls: 0 for no effect and ±100 for the full control effect. Put shortly: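 HTRF read-out; cells stably expressing D1 receptor; hits scored for inhibition of D1-mediated response. Primary screen: calcium flux, force-coupled inducible Hek293 Trex D2 line, antagonism vs EC80 dopamine.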
On the technique in general: In TR-FRET formats the signal depends on donor and acceptor labels being close together.

Assay [7] is described as follows: qHTS assay for environmental chemicals that activate the Aryl hydrocarbon Receptor (AhR) signaling pathway (AID 651777). Also: % of control where 0% means no effect; nearly all actives have a fitted effect of over 15% in size. Particulars: 1A2-DRE human hepatoma cells, luciferase, 24 h; activation: active compounds read high. Put shortly: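 Luminescence read-out: One-Glo added for 30 min at RT after 24 hr compound treatment (37 C, 5% CO2) of human hepatoma cells expressing a DRE/CYP1A2 promoter–luciferase reporter; increased signal indicates AhR activation.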

A short description of assay [8]: qHTS assay for small molecule agonists of the antioxidant response element (ARE) signaling pathway (AID 651741; active = well fitted activation curve with a large enough effect in the signal ratio; the % refers to the signal ratio; also: potency is read from the fitted curve at half-maximal effect). An outline of the steps:
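Agonist activity is measured as ARE-driven beta-lactamase expression in a stable HepG2 reporter line, using 16 h compound treatment at 37 C and a FRET substrate fluorescence readout after 2 h.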

A short description of assay [9]: qHTS assay for small molecule activators of the p53 signaling pathway (AID 651743; active = well fitted activation curve with a large enough effect in the signal ratio, not every such curve was filed as active; the % refers to the signal ratio; also: series mostly up to about 92 µM; % of control where 0% means no effect). Particulars: HCT-116 p53RE-bla, beta-lactamase FRET ratio, 16 h; activation: active compounds read high. An outline of the steps: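 A beta-lactamase reporter under p53 response element control, stably carried by HCT-116 cells, reported pathway activation. Test compounds were applied for 16 hours at 37 C, and fluorescence was measured 2 hours after adding the B/G FRET substrate.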

Assay [10] is described as follows: qHTS assay for small molecule activators of the nuclear factor-kappa B (NF-kB) signaling pathway (AID 651749; active = well fitted activation curve with a large enough effect in the signal ratio; the % refers to the signal ratio; also: series mostly up to about 77 µM; % of control where 0% means no effect). Particulars: NF-kB-bla ME-180 cells, beta-lactamase FRET ratio, 16 h; active compounds read high. An outline of the steps: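 FRET-based beta-lactamase detection in ME-180 cells reports NF-kB response-element-driven transcription following overnight (16 hr) compound treatment.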

Assay [11] in a line: qHTS assay for small molecule disruptors of the mitochondrial membrane potential - 1 hr assay (AID 651754; calls by dose curve; also: % is scaled to controls: 0 for no effect and ±100 for the full control effect; nearly all actives have a fitted effect of over 35% in size). Put shortly: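 Read-out: dye fluorescence at 490 nm ex/535 nm em (monomers) and 540 nm ex/590 nm em (aggregates) in HepG2 cells. Compound exposure 1 hr at 37C, followed by 30 min dye loading.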
The nature of assay [12]: qHTS assay for small molecule disruptors of the mitochondrial membrane potential - 5 hr assay (AID 651755; calls by dose curve; also: % is scaled to controls: 0 for no effect and ±100 for the full control effect; nearly all actives have a fitted effect of over 40% in size). Put shortly: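 Membrane-potential dye readout: red aggregate (540 ex/590 em) versus green monomer (490 ex/535 em) fluorescence after 30 min dye loading, following 5 hr compound exposure at 37C of overnight-plated HepG2 cells.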
In assay [13] the target is Tumor necrosis factor (Homo sapiens) (UniProt P01375). The experiment in a line: qHTS assay to identify small molecules that stimulate Tumor Necrosis Factor-alpha (TNF-alpha) secretion (AID 651757; active = well fitted curve in the direction sought with a large enough effect in the signal ratio; the % refers to the signal ratio; also: 0% is about no effect). Put shortly:
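THP-1 cells, 3000/well; compound 17 hrs, 37 C; add cryptate/XL665 anti-TNF-alpha antibody pair; 3 hr RT; TR-FRET (HTRF) read of secreted TNF-alpha. Quantitative HTS format.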

The nature of assay [14]: Cell Proliferation Assay against the TMD8 Cell Line (Caspase readout at 16 hrs) (AID 651712).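 Also: 0% = DMSO and 100% = 9.2 µM bortezomib caspase activation.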 Put shortly:
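Caspase-Glo luminescence measured apoptosis after a 16 h, 37 C compound exposure of TMD8 cells (500 cells/well, 5% FBS RPMI). DMSO set 0% and bortezomib at 9.2 uM final set 100% activity.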

15 compounds from PubChem BioAssay (NCATS) can be followed below.

Molecules are shown by their SMILES. “And” between values parts separate entries of the source, which are not always exact repeats. Identical values can stand only once. Values without a mark were called inactive. Records with an inconclusive call do not appear. The source made the active and inactive calls. Unless noted, calls follow the shape of the dose curve; as a rule, active = well fitted curve in the direction sought with a large enough effect; inconclusive = small, poorly fitted or top-dose-only effect, or another doubt; inactive = no such curve, though single readings can be large; an effect the other way counts as inactive or inconclusive.

Glutaminase kidney isoform, mitochondrial (Homo sapiens), sequence (O94925 whole entry, looked up, canonical isoform): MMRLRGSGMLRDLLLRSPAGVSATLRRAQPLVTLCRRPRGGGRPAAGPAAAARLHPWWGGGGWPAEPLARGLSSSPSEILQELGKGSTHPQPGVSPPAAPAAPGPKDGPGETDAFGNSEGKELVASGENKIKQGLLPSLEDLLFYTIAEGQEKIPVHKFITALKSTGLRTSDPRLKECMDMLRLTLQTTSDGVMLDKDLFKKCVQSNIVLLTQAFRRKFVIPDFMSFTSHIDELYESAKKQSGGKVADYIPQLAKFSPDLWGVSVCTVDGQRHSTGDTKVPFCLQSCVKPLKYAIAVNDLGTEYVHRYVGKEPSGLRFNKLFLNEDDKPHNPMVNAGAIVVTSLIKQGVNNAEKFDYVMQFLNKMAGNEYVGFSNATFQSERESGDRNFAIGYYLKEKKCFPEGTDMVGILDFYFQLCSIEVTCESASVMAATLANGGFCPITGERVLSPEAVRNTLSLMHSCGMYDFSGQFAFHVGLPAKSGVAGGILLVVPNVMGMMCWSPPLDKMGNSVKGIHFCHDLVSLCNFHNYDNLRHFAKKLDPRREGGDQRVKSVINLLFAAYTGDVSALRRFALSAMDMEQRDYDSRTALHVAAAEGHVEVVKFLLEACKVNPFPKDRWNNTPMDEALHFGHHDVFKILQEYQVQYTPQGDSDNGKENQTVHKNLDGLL
Tumor necrosis factor (Homo sapiens), sequence (P01375 whole entry, looked up): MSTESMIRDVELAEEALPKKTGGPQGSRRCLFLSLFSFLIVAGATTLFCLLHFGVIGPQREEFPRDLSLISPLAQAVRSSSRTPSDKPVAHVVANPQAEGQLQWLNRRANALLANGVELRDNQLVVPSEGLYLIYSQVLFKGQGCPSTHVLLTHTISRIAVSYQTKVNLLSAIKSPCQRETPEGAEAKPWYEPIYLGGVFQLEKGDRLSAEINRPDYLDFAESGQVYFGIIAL

In the case of `CN1C2CCC1CC(OC(=O)c1cc(Cl)cc(Cl)c1)C2` (stereo unspecified), the Potency entry in assay [1], in assay [2] and in [6] was “inactive” in each case. Besides, the compound was called inactive in assay [3], in [4] and in assay [5].
Turning to `c1ccc(C2(c3ccccc3)CC2C2=NCCN2)cc1` (stereo unspecified), the Potency entry in [1], in assay [2] and in assay [6] was “inactive” each time. The compound was classed as inactive in [3], in [4] and in assay [5].
As to `CS(=N)(=O)CC[C@H](N)C(=O)O` (stereo partly specified), the Potency result in assay [2] is “inactive”. In addition, the compound was classed as inactive in assay [3], in assay [4] and in assay [5].
As for `CCCCCCCCCC(CC)c1ccc(S(=O)(=O)O)cc1` (stereo unspecified), the Potency result in assay [1] is “inactive”. Further, in assay [7], the activation is -1.06%.
In the case of `COC(C)(C)CCCC(C)C/C=C/C(C)=C/C(=O)OC(C)C` (stereo unspecified), the Potency entry in assay [1], in [11] and in assay [12] was “inactive” each time. For the same compound, in [8], the Potency is 48.6 µM (active) and 66.8 µM (active). The activation in [9] is -4.75% and -1.61%; in [10], -3.22% and 0.402%; in assay [7] it was 4.38% and 10.5%. Moreover, in assay [13], the result was inactive.
Take `CCCN1CCC[C@H](c2cccc(O)c2)C1`: the Potency entry in assay [1] and in assay [2] was “inactive” in each case. Moreover, the outcome in [3], in assay [4] and in [5] was inactive.
`NC(CCP(=O)(O)O)C(=O)O` (stereo unspecified): the Potency entry in [2] and in [6] was “inactive” each time. Also, the compound was classed as inactive in assay [3], in assay [4] and in [5].
For the compound `NCCc1c[nH]c2ccccc12`, in assay [2], the Potency entry is “inactive”. Further, the call in [3], in assay [4] and in assay [5] was inactive.
With `NC1CC1c1ccccc1` (stereo unspecified), in [2], the Potency entry is “inactive”. Also, the outcome in assay [3], in assay [4] and in [5] was inactive.
As to `NC(=O)CN1CC(O)CC1=O` (stereo unspecified), the Potency entry in assay [1], in assay [2] and in assay [6] was “inactive” each time. For the same compound, the compound was called inactive in assay [3], in [4] and in assay [5].
For the compound `CCCCc1ccc(C(=O)O)nc1`, the Potency result in assay [2] and in [6] was “inactive” each time. Moreover, the outcome in assay [3], in [4] and in [5] was inactive.
As to `CC(=O)[C@H]1CCC2C3CC[C@H]4C[C@H](O)CC[C@]4(C)C3CC[C@@]21C` (stereo partly specified), the Potency result in assay [2] was “inactive”. In addition, the outcome in assay [3], in assay [4] and in assay [5] was inactive.
For `C=CCN1CC[C@]23CCCCC2[C@H]1Cc1ccc(O)cc13` (stereo partly specified), the Potency result in [1], in assay [2] and in assay [6] was “inactive” throughout. In addition, the result in assay [3], in assay [4] and in [5] was inactive.
For the compound `C#CCOC(=O)C1=CCCN(C)C1`, the Potency result in [2] and in assay [6] was “inactive” in each case. In addition, the compound was called inactive in [3], in [4] and in [5].
For the compound `CC(=O)Nc1ccc(OC[C@](C)(O)C(=O)Nc2ccc([N+](=O)[O-])c(C(F)(F)F)c2)cc1`, the Potency result in assay [14] was “inactive”.
